Pf Dd2 growth – qHTS Primary assay for Inhibitors of Plasmodium falciparum Dd2 growth in vitro; actives 4.3% (n = 120,000); Potency, µM (doses to about 28.9 µM), for inactives: top-dose activity, negative = inhibition, most hits filed as inhibitors; P. falciparum Dd2 growth, SYBR Green, 72 h; active = well fitted inhibition curve with a large enough effect;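 also: plate controls were DMSO vehicle for no effect and reference drug for full effect; nearly all actives have a fitted effect of over 65% in size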
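Infected erythrocytes (Dd2, 0.3% parasitemia, 2.5% hematocrit final) are added to compound in RPMI-1640/Albumax II medium, grown 72 h at 37C in low oxygen, then lysed with saponin/Triton-X containing SYBR Green and read by fluorescence.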
Active calls of the source: *; i = inactive; [ ] = another dose, or the depositor's remark. This is one part of a sample in which hits are shown more often than they occur. Potency is read from the fitted curve at half-maximal effect.

SMILES	Pf Dd2 growth
COc1cc(NC(=O)CCc2nc(-c3cccs3)no2)cc(OC)c1OC	-4%
COc1ccc(CN2CCn3c(nn(-c4ccc(C(F)(F)F)cc4)c3=O)C2)cc1	-7%
COc1ccc(-c2ccc3nc(-c4cc(F)cc(F)c4)oc3c2)c(OC)c1OC	4%
CCc1c(C)nn(CC(=O)NC2CCCN(c3ncccn3)C2)c1C (stereo not drawn)	-2%
COc1ccc(C(=O)N2C[C@@H](Oc3cccnc3)C[C@H]2C(=O)NC2CC2)c(OC)c1	19%
COc1ccc(CN2CCN(CC(N)=O)CC2CCO)c(F)c1 (stereo not drawn)	-3%
Cc1cccc(S(=O)(=O)c2cn(Cc3ccccc3)c3cc(N4CCC(C)CC4)c(F)cc3c2=O)c1	10µM*
CN1CCC(N2CC[C@@H]3C(=O)NCCCCCCN(Cc4ccncc4)[C@@H]3C2)CC1	20%
COc1cccc(OCc2nc3c(n2Cc2ccccc2)C(=O)N(CC2CCOCC2)CCN3)c1	11µM*
COc1ccccc1/C=C/CN1CCCC(CNC(=O)COc2ccccc2OC)C1 (stereo not drawn)	7.9µM*
Cc1ccc(Cl)cc1N1CCN(C(=O)c2cc3ccc4cccnc4c3[nH]2)CC1	-2%
O=C1CCN(C(=O)CN2CCCCCC2)CCCC(c2nc(-c3cnccn3)no2)CCN1 (stereo not drawn)	9%
CCc1noc(-c2cccn3c(CNC(=O)Cc4ccc(C)cc4)nnc23)n1	i
O=C1Nc2ccccc2CN(Cc2ccc(Cl)cc2)C12CCNC2 (stereo not drawn)	10µM*
COc1cc(OC)cc(OCc2nnc(C(=O)N3CCC[C@@H]3C)n2-c2ccccc2)c1	i
CN(C1CCSCC1)C1CCc2nn(C)c(=O)n2CC1 (stereo not drawn)	i
COc1cccc(N2C(=O)CSC23C(=O)N(Cc2ccccc2F)c2ccccc23)c1 (stereo not drawn)	-19%
COc1ccc(C(=O)N2CCCCCCN(C)C(=O)[C@@H]3CCC[C@@H]32)cc1	-2%
COCCCNc1nc2c(-c3ccccc3)nnn2c2ccccc12	7.9µM*
CCOc1ccc(C(=O)Nc2c(C(=O)c3ccccc3)oc3ccccc23)cc1	-8%
C[S+](=O)([O-])c1ccc(-c2nc(C(=O)N3CCN(c4ncccn4)CC3)n3ccccc23)cc1	7.1µM*
CCCCCC(=O)N[C@@H](Cn1ccc(=O)[nH]c1=O)C(=O)O	15%[44.1 µM]
CCNC(=O)c1c(C)oc2c1CN(Cc1ccc(Br)o1)CC2	7.9µM*
COc1ccc(Cl)cc1NC(=O)c1nnn(Cc2cccc(C(F)(F)F)c2)c1N	-1%
NC(=O)[C@@H]1CN(C(=O)C2CCC2)C[C@H]1COc1ccccc1	5%
SMILES	Pf Dd2 growth
COc1cccc(CC(=O)NC2CCN(c3ccc(C)cc3)C2=O)c1 (stereo not drawn)	i
COc1ccc(Cn2c(SCc3ccc(C(=O)NC4CCCC4)cc3)nc3ccncc32)cc1	-13%
CCNC(=O)Nc1ccc([C@H]2OCC(=O)N(Cc3ccc(F)cc3)[C@@H]2CO)cc1	-10%[44.1 µM]
CCOC(=O)c1c(S(=O)(=O)N2CCCC(C(=O)N3CCN(c4cccc(C)c4C)CC3)C2)c(C)n(C)c1C (stereo not drawn)	1.1µM*
CC(C)N1C(=O)C2(CCCCC2)C1C(=O)NCC1CC1 (stereo not drawn)	i
CCOc1ccc(CCNC(=O)Cn2cccc2-c2nc(-c3ccccc3)no2)cc1OCC	3%
Cc1ccc(CN2C(=O)NC3(CCN(C(=O)c4ccncc4)CC3)C2=O)cc1	8%
COCCNC(=O)[C@H]1C[C@H](Oc2ccccc2)CN1C(=O)c1cccs1	10%
COc1ccc(Cl)cc1NC(=O)Cn1c(-c2ccc(F)cc2)nc(C)c(CCO)c1=O	14µM*
CCc1nn(-c2ccc(OC)cc2)c(Oc2ccccc2F)c1CCC(=O)N1CCSCC1	-14%
COc1ccccc1NC(=O)[C@@H]1COCC(=O)N1Cc1ccc(OC)c(OC)c1	37%
COc1ccc(F)cc1-c1cccc(COc2ccc3c(cnn3CC[S+](C)(=O)[O-])c2)c1	-29%
COc1ccc(C(=O)CC2(O)C(=O)N(Cc3ccccc3Cl)c3ccccc32)cc1 (stereo not drawn)	9%
O=c1cc(-c2cccnc2)nc(-c2ccc(CN3CC[C@@H](O)C3)cc2)[nH]1	-28%
CCn1c(CC2CCN(Cc3cccc(C(=O)OC)n3)CC2)n[nH]c1=O	-14%
COc1ccccc1C(=O)NC(=O)Nc1ccc(-n2nc(C(F)(F)F)cc2C(F)(F)F)cc1	11µM*
CCc1nc(-c2ccc(OC3CCN(S(=O)(=O)c4cn(C)cn4)C3)cc2)no1 (stereo not drawn)	-2%[5.79 µM]
COc1ccc(-c2cc(-c3ccc4c(c3)CNC4=O)cn3cncc23)cc1	4.5µM*
O=C1CCN(C(=O)c2cccnc2)CCCC(c2nc(-c3ccccc3)no2)CCN1 (stereo not drawn)	i
CCCNC(=O)N[C@@H]1C[C@H](Cn2cc(C3CC3)nn2)[C@@H](O)[C@H]1O	-1%[44.1 µM]
CCOC(=O)c1ccc(NC(=O)c2cc3sccc3n2Cc2ccc(Cl)cc2)cc1	-5%
COC(=O)Cn1ccn2nc3c(c2c1=O)CCCC3	-5%
CCn1cc(S(=O)(=O)N2C[C@@H](Oc3cccnc3)C[C@H]2C(=O)NCCOC)cn1	17%
O=C(Nc1cccc(-c2nnc3n2CCCC3)c1)c1ccccc1Cl	5.6µM*
CCN1CCCC2(Cc3ccccc3CN(C(=O)CCC(=O)O)C2)C1 (stereo not drawn)	17%
SMILES	Pf Dd2 growth
C[S+](=O)([O-])CCn1ncc2cc(OCc3cccc(-c4ccccc4O)c3)ccc21	7.9µM*
Cc1ccc(NC(=O)c2cc3c(N4CCCC4)nc(C)cn3n2)cc1	-4%
COCc1nc(C2CCCN(C(=O)c3cccc(F)c3)C2)no1 (stereo not drawn)	34%
COCCNC(=O)[C@H]1C[C@H](Oc2ccccc2)CN1S(=O)(=O)c1cccc(OC)c1	-8%
CCNC(=O)N[C@H]1CO[C@H]2[C@@H]1OC[C@@H]2Nc1nccc(-c2cccc(F)c2)n1	9%[44.1 µM]
O=C(O)CCC(=O)N[C@H]1CO[C@H]2[C@@H]1OC[C@@H]2Nc1nccc(-c2cccc(F)c2)n1	14%[44.1 µM]
Cn1ncc(CN2CC[C@@H](c3ccc4c(c3)OCO4)[C@H](O)C2)c1C1CC1	-23%
Cc1ncc2c(c1CNC(=O)CC(C)c1ccccc1)CCNC2 (stereo not drawn)	-13%
O=C(O)CCn1ncc2cc(OCc3ccc(-c4cccc(CO)c4)cc3)ccc21	i
Cn1cnnc1CC1CCN(S(=O)(=O)c2ccccc2)CC1	31%
Cc1noc(-c2cn(C3CCN(C(=O)c4cccc(OC(F)(F)F)c4)C3)nn2)n1 (stereo not drawn)	-22%
CC(=O)c1cccc(NC(=O)c2cnc(-c3ccccc3)nc2-c2ccncc2)c1	i
O=C(N[C@H]1CO[C@H]2[C@@H]1OC[C@@H]2n1nnnc1-c1ccc2c(c1)OCO2)C1CC1	-18%[44.1 µM]
O=C(c1cccc(O)c1)N1CC=C(c2cnc3cnc(-c4ccccc4)cn23)CC1	2µM*
COCCn1c(=N)c(C(=O)NC2CCCC2)cc2c(=O)n3cc(C)ccc3nc21	3%
COC(=O)c1c(NC(=O)c2ccc(C(C)(C)C)cc2)sc2c1CCC(C)C2 (stereo not drawn)	30%
O=C(OCC1CCCO1)c1ccc2c(c1)N(Cc1ccccc1Cl)C(=O)c1ccccc1S2(=O)=O (stereo not drawn)	8.9µM*
CCCn1cc(C(=O)NC(C)c2cnn(-c3cccc(F)c3)c2C)c(C)n1 (stereo not drawn)	-5%
Cc1nn2c(c1-c1ccccc1[S+](C)(=O)[O-])N(Cc1ccccc1F)CCC2	i
CSc1ccc(C2c3[nH]c4ccccc4c3CCN2C(=O)CCc2ccccc2)cc1 (stereo not drawn)	-20%
COc1ccccc1N1CCN([C@@H]2[C@H](O)[C@H](CO)O[C@@H]2CNC(=O)c2ccccc2)CC1	13%

Source: PubChem (National Center for Advancing Translational Sciences (NCATS))
